SMILES strings stand for the structures. Records with an inconclusive call do not appear. Entries that show only a call come without a potency. Active and inactive are the calls of the source. The call rests on the fitted dose curve; in most records, active means well fitted curve in the direction sought with a large enough effect; inconclusive means small, poorly fitted or top-dose-only effect, or another doubt; inactive means no such curve, though single readings can be large; an effect the other way counts as inactive or inconclusive. Bridge positions count the residues as written; N and C are the ends. Square brackets hold non-standard residues; d marks the D form. Side chains are listed from the residue outwards. Peptide text beside a SMILES is read from it. * marks the point of attachment. Phg(4-OMe) = COc1ccc([C@H](N)C(=O)O)cc1; d(aIle) = CC[C@H](C)[C@@H](N)C(=O)O; d(aThr) = C[C@@H](O)[C@@H](N)C(=O)O; NMeF = CN[C@@H](Cc1ccccc1)C(=O)O; Isobutyryl = CC(C)C(=O)*

A short description of one assay: HEK293 24hr Apoptosis Induction qHTS against the NCATS CANVASS Library (AID 1347359). The following applies: HEK293 caspase-3/7 activation, Caspase-Glo luminescence; series mostly up to 46.1 µM. The method, boiled down:
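HEK293 cells (500/well, DMEM + 10% FBS) were exposed to compounds in an 11-point series for 24 hours at 37 degrees C, then caspase-3/7 activity was read by Caspase-Glo DEVD luciferase luminescence after 15 min.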
For `CC(C)=CCC[C@]12c3cc4c(cc3CC[C@@]1(C)[C@H](C)CC[C@@H]2O)[nH]c1ccccc14`, the Potency result is “inactive”.
Consider `C/C=C/C1C=CC2CC(C)CC(C)C2C1C(=O)CC(=O)NC(CO)C/C=C/CCCCC` (stereo not drawn), for which the Potency entry was “inactive”.
Consider `C=C1CC[C@@H](Br)C(C)(C)[C@]12CC=C(C)C(=O)C2`, for which the Potency entry is “inactive”.
On the same count and under the same terms, in the case of `C=CC(CCCCC)C1C(=O)NC(=O)C1C(=O)C1C(/C=C/C)C=CC2CC(C(=O)O)CC(C)C21` (stereo not drawn) it was “inactive”.
On the same count and under the same terms, in the case of `C=C[C@@]1(C)CC[C@@H]([C@H](C)C(=O)/C=C/C(C)(C)O)O1` it was “inactive”; in that of `C=C1CC[C@@H](O[C@H]2C[C@@](O)([C@H](C)NC(=O)c3[nH]c(C)c(Cl)c3Cl)[C@H](O)[C@@H](C)O2)[C@@H]2C=C[C@H](C)C(/C(O)=C3/C(=O)[C@H](C(C)C)N([C@@H]4O[C@H](C)[C@H](OC(N)=O)[C@H](OC(C)=O)[C@@H]4OC)C3=O)[C@@H]12` (stereo partly drawn), “inactive”.
Same read-out and setting: the result for `CC[C@H](C)[C@H]1NC(=O)[C@@H](NC(=O)C(C)C)[C@@H](C)OC(=O)[C@H](COC(=O)CNC(C)=O)NC(=O)[C@@H]([C@@H](C)O)NC(=O)[C@H](Cc2ccccc2)N(C)C(=O)[C@H](c2ccc(OC)cc2)NC1=O` (Isobutyryl-T[d(aIle)][Phg(4-OMe)][NMeF][d(aThr)]S([Gly-Ac]); ester 1-C) reads “inactive”.
As to `COc1c(O)cc2c(c1O)C(=O)c1c(coc1C)C2=O`, the Potency entry was “inactive”.
Still for that read-out and setting: in the case of `C[C@]12CC[C@]3(C1)[C@H](CC2=O)C[C@@H](OC(=O)c1ccccc1)[C@H]1[C@](C)(C(=O)O)CCC[C@@]13C` it was “inactive”; in that of `COc1ccc2[nH]c3c(c2c1)CCN1C[C@H]2C[C@@H](OC(=O)c4cc(OC)c(OC)c(OC)c4)[C@H](OC)[C@@H](OC)[C@H]2C[C@H]31`, “inactive”; in that of `CC(=O)O[C@H]1c2ccccc2-c2c3c(cc4c2[C@@H]1N(C(C)=O)CC4)OCO3`, “inactive”.
Same read-out and setting: the result for `O[C@H]1c2ccccc2-c2c3c(cc4c2[C@@H]1NCC4)OCO3` reads “inactive”.
Consider `COc1cc(C2OCC3C(c4ccc(O)c(OC)c4)OCC23)ccc1O` (stereo not drawn), for which the activation is 6.68% [at 9.19 µM] (inactive).
On to `COc1cc(O)c(C(=O)[C@@H]2[C@H](CC=C(C)C)C(C)=CC[C@H]2c2ccccc2)c(O)c1`, for which the Potency result is “inactive”.
For the molecule `COc1cc2c(c(O)c1O)C(=O)c1c(coc1C)C2=O`, the Potency entry is “inactive”.
Turning to `CCC(=O)N[C@@H](C[C@H](C)C(Cl)(Cl)Cl)C(=O)N1C(=O)C=C(OC)[C@@H]1CC(C)C`, the Potency result was “inactive”.
As for `O=c1cc(-c2ccc(O)c(O)c2)oc2cc(O[C@@H]3O[C@H](CO)[C@@H](O)[C@H](O)[C@H]3O)cc(O)c12`, the Potency entry was “inactive”.
Same read-out and setting: the result for `CC(=O)Oc1cc2c(c(OC(C)=O)c1C1CCc3cc(Cl)c(Cl)n31)C(=O)n1c-2cc(Cl)c1Cl` (stereo not drawn) reads “inactive”; that for `C/C=C(/C)c1c(Cl)c(O)c(C)c2c1Oc1c(Cl)c(O)c(Cl)c(C)c1C(=O)O2`, “inactive”; that for `C/C=C(/C)c1cc(O)c(C)c2c1Oc1cc(O)cc(C)c1C(=O)O2`, “inactive”.
As for `CC(C)[C@]12CC[C@@]3(C)[C@H](C)CC[C@H](O)[C@@]3(CC1)c1cc3c(cc12)[nH]c1ccccc13`, the Potency entry was “inactive”.
On the same count and under the same terms, the result for `C[C@H]1C=C[C@H]2CCCC[C@@H]2[C@H]1C(=O)[C@H]1CC2=C(C(=O)O)CCN2C1=O` reads “inactive”; that for `C/C=C(/C)c1c(Cl)c(OC)c(C)c2c1Oc1c(Cl)c(O)c(Cl)c(C)c1C(=O)O2`, “inactive”; that for `C/C(=C\CC[C@@H](C)[C@H]1CC[C@]2(C)C3=CCC4C(C)(C)[C@@H](O)C[C@@H](O)[C@]4(C)C3[C@H](O)C[C@@]12C)CO` (stereo partly drawn), “inactive”.
Same read-out and setting: the result for `CO[C@H]1[C@@H](OC(=O)/C(C)=C\[C@@H]2O[C@@H]2[C@H]2O[C@H]2C)[C@H](O)[C@H](OCC23C[C@@H]4[C@H](C)CC[C@H]4C4(C=O)CC2C=C(C(C)C)C34C(=O)O)O[C@@H]1C` (stereo partly drawn) reads “inactive”.

Another assay can be described thus: HPAF-II 18hr Apoptosis Induction qHTS against the NCATS CANVASS Library (AID 1347360). Further: potency means the concentration at half of the fitted maximal effect. Particulars: HPAF-II caspase-3/7 luminescence; series mostly up to 46.1 µM. The method, boiled down: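 Luminescent DEVD-substrate signal, proportional to caspase activity, is measured in HPAF-II cells after 18-hour treatment across a concentration series; doxorubicin serves as control.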
As for `CC(C)=CCC[C@]12c3cc4c(cc3CC[C@@]1(C)[C@H](C)CC[C@@H]2O)[nH]c1ccccc14`, the Potency result was “inactive”.
Still for that read-out and setting: the result for `C/C=C/C1C=CC2CC(C)CC(C)C2C1C(=O)CC(=O)NC(CO)C/C=C/CCCCC` (stereo not drawn) reads “inactive”; that for `C=C1CC[C@@H](Br)C(C)(C)[C@]12CC=C(C)C(=O)C2`, “inactive”; that for `C=CC(CCCCC)C1C(=O)NC(=O)C1C(=O)C1C(/C=C/C)C=CC2CC(C(=O)O)CC(C)C21` (stereo not drawn), “inactive”.
On to `COc1cc(/C=C/C(=O)OC[C@@H](Cc2ccc(O)c(OC)c2)[C@@H](COC(=O)/C=C/c2ccc(O)c(OC)c2)Cc2ccc(O)c(OC)c2)ccc1O`, for which the Potency is 8.33 µM (active).
Same read-out and setting: in the case of `C=C[C@@]1(C)CC[C@@H]([C@H](C)C(=O)/C=C/C(C)(C)O)O1` it was “inactive”; in that of `O=C1CC2OCC=C3CN4C5CC3C2[C@@H]2N1c1ccccc1[C@]52C[C@@H]4C1=C[C@H]2C3CC4N(CC[C@@]45c4ccccc4N(C1=O)[C@@H]25)C/C3=C/CO` (stereo partly drawn), “inactive”.
On the same count and under the same terms, in the case of `C=C1CC[C@@H](O[C@H]2C[C@@](O)([C@H](C)NC(=O)c3[nH]c(C)c(Cl)c3Cl)[C@H](O)[C@@H](C)O2)[C@@H]2C=C[C@H](C)C(/C(O)=C3/C(=O)[C@H](C(C)C)N([C@@H]4O[C@H](C)[C@H](OC(N)=O)[C@H](OC(C)=O)[C@@H]4OC)C3=O)[C@@H]12` (stereo partly drawn) it was “inactive”; in that of `CC[C@H](C)[C@H]1NC(=O)[C@@H](NC(=O)C(C)C)[C@@H](C)OC(=O)[C@H](COC(=O)CNC(C)=O)NC(=O)[C@@H]([C@@H](C)O)NC(=O)[C@H](Cc2ccccc2)N(C)C(=O)[C@H](c2ccc(OC)cc2)NC1=O` (Isobutyryl-T[d(aIle)][Phg(4-OMe)][NMeF][d(aThr)]S([Gly-Ac]); ester 1-C), “inactive”; in that of `C=C(C)CC[C@H](Cc1c(O)cc(O)c2c1O[C@H](c1ccc(O)cc1)CC2=O)C(=C)C`, “inactive”.
Still for that read-out and setting: the result for `COc1c(O)cc2c(c1O)C(=O)c1c(coc1C)C2=O` reads “inactive”; that for `C[C@]12CC[C@]3(C1)[C@H](CC2=O)C[C@@H](OC(=O)c1ccccc1)[C@H]1[C@](C)(C(=O)O)CCC[C@@]13C`, “inactive”; that for `Cc1occ2c1C(=O)c1c(cc(O)c(O)c1O)C2=O`, “inactive”.
For the molecule `COc1ccc2[nH]c3c(c2c1)CCN1C[C@H]2C[C@@H](OC(=O)c4cc(OC)c(OC)c(OC)c4)[C@H](OC)[C@@H](OC)[C@H]2C[C@H]31`, the Potency result is “inactive”.
On the same count and under the same terms, in the case of `C=C[C@](Cl)(CBr)CCC=C(C)C` it was “inactive”; in that of `CC(=O)O[C@H]1c2ccccc2-c2c3c(cc4c2[C@@H]1N(C(C)=O)CC4)OCO3`, “inactive”.
Same read-out and setting: in the case of `C=CC(CCCCC)C1C(=O)NC(=O)C1C(=O)C1C2C(C)CC(C(=O)O)CC2CC1(O)C(=O)/C=C/C` (stereo not drawn) it was “inactive”.
The same measure, in the same setting: the result for `O[C@H]1c2ccccc2-c2c3c(cc4c2[C@@H]1NCC4)OCO3` reads “inactive”; that for `C[C@]12CCC[C@](C)(C(=O)O)[C@@H]1CC[C@@]1(C)c3cocc3CC[C@H]21`, “inactive”.
As to `COc1cc(C2OCC3C(c4ccc(O)c(OC)c4)OCC23)ccc1O` (stereo not drawn), the caspase activation was -1.71% [at 9.19 µM] (inactive).
With `C[n+]1cc2cc(C(N)=O)[nH]c3c(=N)c(Cl)c(N)c1c23`, the Potency result was “inactive”.
As to `COc1cc2c(c(O)c1O)C(=O)c1c(coc1C)C2=O`, the Potency entry was “inactive”.
For the molecule `CCC(=O)N[C@@H](C[C@H](C)C(Cl)(Cl)Cl)C(=O)N1C(=O)C=C(OC)[C@@H]1CC(C)C`, the Potency result is “inactive”.
As to `O=c1cc(-c2ccc(O)c(O)c2)oc2cc(O[C@@H]3O[C@H](CO)[C@@H](O)[C@H](O)[C@H]3O)cc(O)c12`, the Potency result was “inactive”.
As to `C/C1=C/[C@@H](C)[C@H](O)[C@@H](O)/C=C/CC/C=C/C(=O)O[C@@H]1[C@H](C)C(=O)CCCC1CC(=O)NC(=O)C1`, the Potency result was “inactive”.
Same read-out and setting: in the case of `CN1CC[C@]2(c3cccc4c3N[C@H]3N(C)CC[C@@]43[C@]34CCN(C)[C@H]3Nc3ccccc34)c3ccccc3N[C@H]12` it was “inactive”.
In the case of `CC[C@H]1[C@H](C)[C@H](c2cc(OC)c(OC)cc2OC)[C@@H](C)[C@H](c2cc(OC)c(OC)cc2OC)[C@@]12C=C(OC)C(=O)C=C2OC`, the Potency entry was “inactive”.
Turning to `CC(=O)Oc1cc2c(c(OC(C)=O)c1C1CCc3cc(Cl)c(Cl)n31)C(=O)n1c-2cc(Cl)c1Cl` (stereo not drawn), the Potency result is “inactive”.
Still for that read-out and setting: in the case of `COc1cc2c(cc1OC)[C@@H](c1ccc3c(c1)OCO3)C(C)C(C)C2=O` (stereo partly drawn) it was “inactive”.
As for `C/C=C(/C)c1c(Cl)c(O)c(C)c2c1Oc1c(Cl)c(O)c(Cl)c(C)c1C(=O)O2`, the Potency result was “inactive”.
As for `CC(C)C[C@@H]1c2c(O)c(C=O)c(O)c(C=O)c2O[C@]2(C)C=C[C@@H](C(C)C)C[C@H]12`, the Potency entry was “inactive”.
`C/C=C(/C)c1cc(O)c(C)c2c1Oc1cc(O)cc(C)c1C(=O)O2`: the Potency result is “inactive”.
The same measure, in the same setting: the result for `CC(C)[C@]12CC[C@@]3(C)[C@H](C)CC[C@H](O)[C@@]3(CC1)c1cc3c(cc12)[nH]c1ccccc13` reads “inactive”; that for `C[C@H]1C=C[C@H]2CCCC[C@@H]2[C@H]1C(=O)[C@H]1CC2=C(C(=O)O)CCN2C1=O`, “inactive”; that for `C/C=C(/C)c1c(Cl)c(OC)c(C)c2c1Oc1c(Cl)c(O)c(Cl)c(C)c1C(=O)O2`, “inactive”.
With `C/C(=C\CC[C@@H](C)[C@H]1CC[C@]2(C)C3=CCC4C(C)(C)[C@@H](O)C[C@@H](O)[C@]4(C)C3[C@H](O)C[C@@]12C)CO` (stereo partly drawn), the Potency result was “inactive”.
The same measure, in the same setting: the result for `COC12OC1(C13OC1(OC)C(=O)c1cc4cc(C)oc(=O)c4c(O)c1C3O)C(O)c1c(cc3cc(C)oc(=O)c3c1O)C2=O` (stereo not drawn) reads “inactive”; that for `CO[C@H]1[C@@H](OC(=O)/C(C)=C\[C@@H]2O[C@@H]2[C@H]2O[C@H]2C)[C@H](O)[C@H](OCC23C[C@@H]4[C@H](C)CC[C@H]4C4(C=O)CC2C=C(C(C)C)C34C(=O)O)O[C@@H]1C` (stereo partly drawn), “inactive”.

These data come from PubChem BioAssay (NCATS).
